# A selection: hits, their analogues and other compounds. The true share with any hit is near 3.4%.
# ADAM17 inh: ADAM17 inhibitors, primary screen, biochemical, QFRET; AID 720648, 2013; recombinant ADAM17, EDANS/DABCYL FRET peptide cleavage; Disintegrin and metalloproteinase domain-containing protein 17 (Homo sapiens), P78536; inhibition, % at 6.95 µM; 370,000 tested, 0.83% active;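 active = inhibition above the mean of compounds lying between control limits plus 3 SD, set per campaign, cut at about 8.5% in these data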;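 note: 0% = DMSO-only wells as the low control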
# Target sequence (P78536 215-824 limits assumed): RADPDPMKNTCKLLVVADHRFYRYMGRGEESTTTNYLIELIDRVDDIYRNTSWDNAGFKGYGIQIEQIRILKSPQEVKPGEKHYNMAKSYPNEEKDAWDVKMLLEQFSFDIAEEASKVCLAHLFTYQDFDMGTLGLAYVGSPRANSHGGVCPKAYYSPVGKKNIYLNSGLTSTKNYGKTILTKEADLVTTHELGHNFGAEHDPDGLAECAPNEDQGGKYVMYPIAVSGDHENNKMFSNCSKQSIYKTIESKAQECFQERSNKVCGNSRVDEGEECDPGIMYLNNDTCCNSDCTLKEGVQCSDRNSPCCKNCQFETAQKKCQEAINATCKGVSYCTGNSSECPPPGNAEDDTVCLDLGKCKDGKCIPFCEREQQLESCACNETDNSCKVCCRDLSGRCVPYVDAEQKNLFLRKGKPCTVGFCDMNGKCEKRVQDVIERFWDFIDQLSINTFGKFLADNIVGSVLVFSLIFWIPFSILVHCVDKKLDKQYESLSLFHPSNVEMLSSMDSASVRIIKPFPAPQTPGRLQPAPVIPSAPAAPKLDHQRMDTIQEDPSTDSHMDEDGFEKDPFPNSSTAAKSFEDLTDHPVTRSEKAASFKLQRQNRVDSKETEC
# HGIII-sPLA2 inh: human group III sPLA2 inhibitors, primary screen, biochemical, QFRET, BODIPY PC-A2 liposome substrate | QFRET BODIPY PC-A2 liposome hydrolysis, fluorescence | inhibition, % at 12.2 µM | 370,000 tested, 0.56% active | AID 743126, 2013;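 active = inhibition above mean plus 3 SD of compounds lying within the high and low control bounds, cut at about 19% in these data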;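 note: 0% = median of test compound wells and 100% = no enzyme DMSO wells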
# PLC-beta3 inh: human PLC-beta3 inhibitors, primary screen, biochemical, fluorescence. inhibition, % at 12.2 µM. Purified PLC-beta3, fluorogenic substrate. 370,000 tested, 0.18% active;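 note: 0% = median of compound wells on plate and 100% = full blocker control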
# ADAM10 inh: human ADAM10 inhibitors, primary screen, biochemical, QFRET, HTS; recombinant ADAM10, EDANS/DABCYL FRET peptide cleavage, 3 h; AID 720582, 2013; Disintegrin and metalloproteinase domain-containing protein 10 (Homo sapiens), O14672; 370,000 tested, 0.62% active; inhibition, % at 7 µM;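 active = inhibition above a per-campaign cutoff equal to the mean of compounds falling between control-based bounds plus 3 SD, cut at about 20% in these data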;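 note: 0% = DMSO wells while the 100% control is not disclosed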
# PLC-gamma1 inh: PLC-gamma1 enzyme inhibitors, primary screen, biochemical, fluorescence, purified enzyme; 1-phosphatidylinositol 4,5-bisphosphate phosphodiesterase gamma-1 (Homo sapiens), P19174; inhibition, % at 12.2 µM; fluorogenic substrate; 370,000 tested, 0.84% active; in the data active = inhibition above about 9.5%
# KLK7 zymogen act: proKLK7 zymogen activators, primary screen, biochemical, fluorescence intensity. AID 652039, 2013. 370,000 tested, 0.9% active. purified proKLK7, EDANS-DABCYL substrate fluorescence; 100% is mature enzyme control, 0% vehicle. activation, % at 7 µM;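 active = activation above the mean of all tested compounds plus 3 SD, computed per campaign excluding outliers beyond control limits, cut at about 13% in these data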
# ADAM10 confirm: human ADAM10 inhibitors, confirmation, biochemical, QFRET, triplicate; shares compounds with ADAM10 inh; ADAM10 QFRET peptide cleavage, EDANS fluorescence; inhibition, % at 6.95 µM; 2,100 tested, 1% active; AID 743208, 2013;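 active = inhibition above about 20% chosen separately for each screening run, limit read from the data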;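 note: 0% = DMSO wells and 100% = marimastat wells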
# ADAM17 ctr: ADAM17 inhibitors, counter-screen for ADAM10 exosite inhibitor project, biochemical, QFRET, high throughput. shares compounds with ADAM10 inh. ADAM17 QFRET peptide cleavage, EDANS fluorescence. inhibition, % at 6.95 µM. 2,100 tested, 0.5% active. AID 743214, 2013;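 active = mean triplicate inhibition above the solvent-only control wells' mean plus 3 SD, cut at about 12% in these data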;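 note: 0% = DMSO wells and 100% = marimastat wells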
# ADAM10 ctr: ADAM10 inhibitors, counter-screen for ADAM17 exosite inhibitor project, biochemical, FRET, human ADAM10; shares compounds with ADAM17 inh; recombinant ADAM10, EDANS/DABCYL FRET peptide cleavage, 3 h; 2,900 tested, 47% active; inhibition, % at 6.95 µM; AID 743256, 2014;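 active = mean inhibition over the triplicate runs exceeds the activity threshold set in the earlier primary screen, cut at about 20% in these data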;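 note: 0% = DMSO wells and 100% = marimastat wells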
# ADAM17 confirm: ADAM17 inhibitors, hit retest, confirmation, biochemical, QFRET peptide cleavage. inhibition, % at 6.95 µM. shares compounds with ADAM17 inh. 2,900 tested, 65% active. recombinant ADAM17, EDANS/DABCYL QFRET peptide cleavage;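 active = mean inhibition across replicates above the hit cutoff set in the primary screen, cut at about 8.5% in these data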;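 note: 0% = DMSO wells and 100% = marimastat wells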
# PLCgamma1 ctr: PLC-gamma1 enzyme inhibitors, counter-screen for PLC-beta3 inhibitor project, biochemical, fluorescence; shares compounds with PLC-gamma1 inh; purified PLC-gamma1, fluorogenic substrate; 3,300 tested, 3.1% active; AID 743258, 2014; inhibition, % at 12.3 µM; in the data active = inhibition above about 9.5%
# PLCb3 confirm: PLC-beta3 inhibitor confirmation, biochemical, fluorescence, purified enzyme; inhibition, % at 12.3 µM; shares compounds with PLC-gamma1 inh; fluorogenic substrate fluorescence; AID 743261, 2014; 3,300 tested, 1% active
# The depositor's hits bear a star; · = not tested or not shown. Cut-off read from the data, not from the text of the source, unless noted: active = inhibition above about 11%; inactive = the rest.
SMILES,ADAM17 inh,HGIII-sPLA2 inh,PLC-beta3 inh,ADAM10 inh,PLC-gamma1 inh,KLK7 zymogen act,ADAM10 confirm,ADAM17 ctr,ADAM10 ctr,ADAM17 confirm,PLCgamma1 ctr,PLCb3 confirm
Fc1ccc(CNCc2ccco2)cc1,8,15,1,20*,12*,-1,-1,0,·,·,-1,0
COc1ccc(C(=O)c2c(-c3ccc(OC)cc3)oc3ccccc23)cc1,-4,2,-196,-23,-136,-23,·,·,·,·,·,·
CCCN(Cc1nnc(-c2ccccc2Cl)o1)C(=O)COc1ccc(Cl)cc1,1,-12,-6,-5,1,0,·,·,·,·,·,·
NC(CCc1ccccc1)c1csc(NC(=O)Nc2ccccc2Oc2ccccc2)n1 (stereo unspecified),14*,10,6,29*,16*,0,7,3,23*,13*,-1,-3
O=C(NN1CCOCC1)c1cc(-c2ccncc2)nc2ccccc12,-2,1,-2,5,-1,0,·,·,·,·,·,·
COC(=O)[C@@]12CCCCC3=C1N(CCC3)C(=O)[C@H]2CC(=O)NCc1cccs1,-1,1,3,-2,1,1,·,·,·,·,·,·
CC(=O)NC1C(OCCOc2ccc(Cl)cc2C)OC(CO)C(O)C1O (stereo unspecified),-4,3,-4,3,-1,-1,·,·,·,·,·,·
Cc1onc(-c2ccccc2)c1C(=O)NC(=S)NNC(=O)c1cccnc1,5,3,5,24*,10*,0,5,1,·,·,-2,-1
CC(=O)c1ccc(N2CCC(c3cc(-c4ccc(Cl)cc4Cl)n[nH]3)CC2)c([N+](=O)[O-])c1,13*,-9,1,20*,15*,0,13,4,44*,21*,6,6
Cc1cc(C)nc(N/N=C/c2ccccc2OCc2ccc([N+](=O)[O-])cc2)n1,1,9,9,28*,13*,0,2,1,·,·,0,1
CC(C)C[C@H](NC(=O)c1nc[nH]c1C(=O)N1CCN(C(=O)OC(C)(C)C)CC1)C(=O)OCc1ccccc1,9.9*,-26,5,25*,10*,0,2,1,27*,11*,3,4
